A short description of assay [1]: compounds binding Alexa647 anti-His antibody – biochemical, small-molecule microarray, 635 nm fluorescence, artefact control for SMM control protein annotation, primary screen (AID 1128).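 Also: score merges feature fluorescence with signal-to-noise for each printed compound spot.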 As to conditions: higher = more signal.
Assay [2] deals with Human papillomavirus type 1a E7 protein (residues 1-88). In words: HPV1a E7 small-molecule binders, primary screen, biochemical, small-molecule microarray, residues 1-88, 635 nm (AID 1129). To be noted: small-molecule microarray binding, fluorescence 635 nm; higher = more signal.
In assay [3] the target is Focal adhesion kinase 1 (Homo sapiens) (UniProt Q05397). In words: PTK2 protein binding on printed compound slides – biochemical, small-molecule microarray, 635/667 nm fluorescence, BSA, DTT, primary screen (AID 1130).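 Also: composite of spot emission at 667 nm and signal to noise over triplicate slides.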 To be noted: 635 nm fluorescence, higher = more signal.
Sequence of Focal adhesion kinase 1 (Homo sapiens) (Q05397 whole entry, looked up): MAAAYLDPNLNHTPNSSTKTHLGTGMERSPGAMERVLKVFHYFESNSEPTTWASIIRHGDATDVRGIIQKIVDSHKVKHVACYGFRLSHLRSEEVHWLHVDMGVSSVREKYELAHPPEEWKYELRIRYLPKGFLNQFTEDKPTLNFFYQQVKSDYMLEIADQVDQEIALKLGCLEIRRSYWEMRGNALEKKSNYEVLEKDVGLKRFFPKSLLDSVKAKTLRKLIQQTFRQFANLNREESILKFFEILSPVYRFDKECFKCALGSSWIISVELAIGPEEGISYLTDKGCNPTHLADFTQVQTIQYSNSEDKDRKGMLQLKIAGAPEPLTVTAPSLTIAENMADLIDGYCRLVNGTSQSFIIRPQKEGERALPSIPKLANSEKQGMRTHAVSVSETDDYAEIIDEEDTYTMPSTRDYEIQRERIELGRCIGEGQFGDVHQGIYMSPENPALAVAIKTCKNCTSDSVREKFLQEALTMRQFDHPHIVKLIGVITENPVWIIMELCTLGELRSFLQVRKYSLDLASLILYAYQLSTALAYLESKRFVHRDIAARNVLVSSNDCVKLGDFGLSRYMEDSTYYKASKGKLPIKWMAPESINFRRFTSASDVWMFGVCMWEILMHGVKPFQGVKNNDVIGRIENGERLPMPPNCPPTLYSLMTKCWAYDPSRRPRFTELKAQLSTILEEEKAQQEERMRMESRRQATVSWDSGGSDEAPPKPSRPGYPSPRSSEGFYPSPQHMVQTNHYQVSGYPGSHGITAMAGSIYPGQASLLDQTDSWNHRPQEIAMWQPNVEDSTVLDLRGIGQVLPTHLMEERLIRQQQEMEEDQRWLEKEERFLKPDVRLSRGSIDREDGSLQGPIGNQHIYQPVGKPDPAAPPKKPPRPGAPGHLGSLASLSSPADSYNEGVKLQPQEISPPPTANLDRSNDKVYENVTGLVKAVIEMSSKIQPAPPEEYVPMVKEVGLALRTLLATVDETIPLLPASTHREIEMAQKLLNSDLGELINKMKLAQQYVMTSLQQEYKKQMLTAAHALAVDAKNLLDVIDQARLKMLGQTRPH
Assay [4] relates to Fibrinogen (Alexa647-labelled). Nature of the assay: Alexa647-fibrinogen binding to printed small molecules – biochemical, small-molecule microarray, 635/667 nm fluorescence, artefact control for SMM control-protein annotation, profiling panel (AID 1131).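 Also: z-score merges 667 nm fluorescence with per-spot signal-to-noise over triplicate slides.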 To be noted: fibrinogen-A647 binding fluorescence, higher = more signal.
The target of assay [5] is Follistatin (Homo sapiens) (UniProt P19883). In words: FST protein binding to printed compounds – biochemical, small-molecule microarray, 635/667 nm fluorescence, primary screen (AID 1132). As to conditions: 635 nm fluorescence, higher = more signal.
Sequence of Follistatin (Homo sapiens) (P19883 whole entry, looked up): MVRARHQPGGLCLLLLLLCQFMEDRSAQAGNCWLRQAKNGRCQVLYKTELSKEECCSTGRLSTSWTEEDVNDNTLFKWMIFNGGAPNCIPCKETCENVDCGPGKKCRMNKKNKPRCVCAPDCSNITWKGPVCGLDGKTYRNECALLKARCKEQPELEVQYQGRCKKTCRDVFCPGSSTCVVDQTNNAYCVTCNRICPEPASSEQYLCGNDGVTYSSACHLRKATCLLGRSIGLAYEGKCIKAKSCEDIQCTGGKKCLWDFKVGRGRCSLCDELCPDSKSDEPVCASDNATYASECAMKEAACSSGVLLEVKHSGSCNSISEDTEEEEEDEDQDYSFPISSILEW
Assay [6] deals with Fibroblast growth factor 2 (Homo sapiens) (UniProt P09038). Nature of the assay: basic fibroblast growth factor binding to printed compounds – biochemical, small-molecule microarray, 635/667 nm fluorescence, primary screen (AID 1133). To be noted: FGF2, fluorescence 635/667, higher = more signal.
Sequence of Fibroblast growth factor 2 (Homo sapiens) (P09038 whole entry, looked up): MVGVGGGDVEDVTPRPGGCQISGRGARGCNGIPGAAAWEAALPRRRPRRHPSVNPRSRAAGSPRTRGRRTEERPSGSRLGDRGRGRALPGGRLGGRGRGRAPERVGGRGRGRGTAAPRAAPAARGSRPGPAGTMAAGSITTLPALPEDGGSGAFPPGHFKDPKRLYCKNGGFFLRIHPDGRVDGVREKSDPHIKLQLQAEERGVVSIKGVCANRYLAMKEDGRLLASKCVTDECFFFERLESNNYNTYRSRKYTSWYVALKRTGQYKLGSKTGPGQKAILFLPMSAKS
A short description of assay [7]: JC-1 mitochondrial potential readout, lung cancer cells – cell-based, A549, JC-1 fluorescence, basal, 24 h, 100 nL, profiling panel (AID 1138).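 Also: A549 lung adenocarcinoma cells under basal conditions with no added stimulus; test concentration not given here.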 As to conditions: higher = more signal.
The test system of another assay is Lefty1. Nature of the assay: Lefty1 protein binding to printed compounds – biochemical, small-molecule microarray, 635/667 nm fluorescence, primary screen (AID 1139). As to conditions: fluorescence 635/667, higher = more signal.
Assay [8] relates to wheat germ agglutinin (Triticum aestivum), Alexa647-labelled. In words: Alexa647-WGA lectin binding to printed small molecules – biochemical, small-molecule microarray, 635/667 nm fluorescence, artefact control for SMM control-protein annotation, profiling panel (AID 1140).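 Also: score merges 667 nm feature emission with signal to noise over triplicate slides.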 To be noted: WGA-A647 binding, 635 nm fluorescence, higher = more signal.
In assay [9] the target is Luciferin 4-monooxygenase (Photinus pyralis) (UniProt P08659). Nature of the assay: inhibition of purified Photinus pyralis luciferase – biochemical, luminescence, purified enzyme, 2006 set, primary screen (AID 1141).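 Also: cell-free assay with purified firefly luciferase at 100 ng per well in PBS; test concentration not given here.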 As to conditions: purified firefly luciferase, SteadyGlo luminescence, 30 min; higher = more signal, called active from +8 up or from −8 down.
Sequence of Luciferin 4-monooxygenase (Photinus pyralis) (P08659 whole entry, looked up): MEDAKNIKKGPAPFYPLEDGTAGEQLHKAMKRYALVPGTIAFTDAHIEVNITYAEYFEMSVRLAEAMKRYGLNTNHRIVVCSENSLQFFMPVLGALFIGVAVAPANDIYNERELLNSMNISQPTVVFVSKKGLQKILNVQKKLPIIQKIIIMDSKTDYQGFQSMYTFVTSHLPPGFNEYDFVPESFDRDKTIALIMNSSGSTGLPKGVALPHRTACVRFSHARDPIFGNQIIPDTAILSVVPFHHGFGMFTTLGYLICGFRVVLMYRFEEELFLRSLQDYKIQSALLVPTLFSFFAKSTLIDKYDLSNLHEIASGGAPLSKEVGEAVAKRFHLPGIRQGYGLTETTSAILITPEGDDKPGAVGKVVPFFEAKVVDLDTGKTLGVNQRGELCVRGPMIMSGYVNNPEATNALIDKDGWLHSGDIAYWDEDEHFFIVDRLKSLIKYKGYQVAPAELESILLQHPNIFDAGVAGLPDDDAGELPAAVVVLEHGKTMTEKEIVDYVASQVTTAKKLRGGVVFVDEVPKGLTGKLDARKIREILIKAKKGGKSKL
Assay [10] concerns Wnt5a (protein binding on small-molecule microarray). Nature of the assay: small molecules binding Wnt5a protein – biophysical, small-molecule microarray, 635/667 nm fluorescence, primary screen (AID 1142).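 Also: fluorescence read at 667 nm with signal to noise per printed feature.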 To be noted: 635 nm fluorescence, higher = more signal.
Assay [11] can be described thus: ATP-based viability of Huh7 replicon cells – cell-based, CellTiter-Glo luminescence, basal, 48 h, cytotoxicity control for HCV replication inhibitor project, primary screen (AID 1143).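 Also: Huh7 hepatoma cells carrying a hepatitis C replication reporter with no stimulus; test concentration not given here.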 As to conditions: higher = more signal, called active from +8 up or from −8 down. On the technique in general: A replicon is a self-replicating genome or part of one, used to study replication in cells.

A short description of assay [12]: Pseudomonas biofilm growth suppression – PAO1 strain, BacTiter-Glo luminescence, LB-PBS, primary screen (AID 1144). To be noted: P. aeruginosa PAO1 biofilm, 12 h, higher = more signal.
Assay [13] is described as follows: basal CRE-LacZ reporter activity in PC12 – cell-based, unstimulated, primary screen (AID 1145). To be noted: no forskolin, luminescence, 4.5 h, higher = more signal, called active from +8 up or from −8 down.
A short description of assay [14]: forskolin-driven CRE-LacZ activity in PC12 – cell-based, CRE-LacZ reporter, forskolin-stimulated, primary screen (AID 1146).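 Also: PC12 cells with 6xCRE LacZ reporter stimulated by forskolin 10 µM; beta-galactosidase reporter signal reflecting CREB driven transcription.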 As to conditions: luminescence, 4.5 h, higher = more signal, called active from +8 up or from −8 down.
Assay [15] deals with Streptavidin (Streptomyces avidinii) (UniProt P22629). In words: compounds binding control protein streptavidin – biophysical, small-molecule microarray, 635/667 nm fluorescence, artefact control for SMM compound annotation, primary screen (AID 1147).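 Also: signal reflects streptavidin binding to arrayed compounds as a control protein.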 To be noted: higher = more signal.
Sequence of Streptavidin (Streptomyces avidinii) (P22629 whole entry, looked up): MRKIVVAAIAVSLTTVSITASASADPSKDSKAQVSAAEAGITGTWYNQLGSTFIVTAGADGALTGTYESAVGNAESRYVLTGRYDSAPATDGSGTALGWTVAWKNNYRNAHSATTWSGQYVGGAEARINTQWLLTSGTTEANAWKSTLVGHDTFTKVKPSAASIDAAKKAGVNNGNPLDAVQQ
Assay [16] can be described thus: probe aInhba binding on compound microarray – biochemical, small-molecule microarray, 635/667 nm fluorescence, primary screen (AID 1148).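 Also: score merges 667nm spot fluorescence with signal-to-noise for antibody binding to printed compounds.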 To be noted: higher = more signal.
The target in assay [17] is Torsin-1A (Homo sapiens) (UniProt O14656). Nature of the assay: TOR1A wild-type binding on microarray – cell lysate, small-molecule microarray, lysate, 635/667 nm, primary screen (AID 1149). As to conditions: COS7 hTOR1A-WT lysate, 635 nm fluorescence, higher = more signal.
Sequence of Torsin-1A (Homo sapiens) (O14656 whole entry, looked up): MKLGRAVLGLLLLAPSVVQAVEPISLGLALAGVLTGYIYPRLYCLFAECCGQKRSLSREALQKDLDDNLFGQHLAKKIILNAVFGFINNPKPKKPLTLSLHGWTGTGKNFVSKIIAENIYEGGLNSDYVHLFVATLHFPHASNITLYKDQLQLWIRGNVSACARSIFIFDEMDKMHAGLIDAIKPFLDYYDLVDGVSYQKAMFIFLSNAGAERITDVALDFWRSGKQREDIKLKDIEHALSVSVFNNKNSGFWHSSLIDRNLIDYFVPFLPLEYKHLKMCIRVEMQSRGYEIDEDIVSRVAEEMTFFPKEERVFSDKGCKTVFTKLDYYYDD
Assay [18] has the same target. In words: torsin A mutant lysate binding on microarrays – cell lysate, small-molecule microarray, COS7 lysate, 635/667 nm fluorescence, primary screen (AID 1150).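 Also: score pools 667 nm emission and signal to noise measuring lysate protein binding.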 As to conditions: COS7 hTOR1A mutant lysate, 635 nm fluorescence, higher = more signal.
Assay [19] relates to Sonic hedgehog protein (Shh). Nature of the assay: Sonic hedgehog microarray binding compounds – biochemical, small-molecule microarray, 635/667 nm fluorescence, primary screen (AID 1151).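 Also: Shh protein binding to compounds spotted on small-molecule microarray slides; score combines spot fluorescence intensity with signal-to-noise across triplicate slides.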 To be noted: 635 nm fluorescence, higher = more signal.

The source made the active and inactive calls. Unless noted, no rule for the calls is given here.

On to `[N-]=[N+]=NCc1ccccc1C[C@]1(C(=O)N2CCCCC2)N=C(c2ccc(OCCCO)cc2)O[C@H]1c1ccccc1`, for which the composite z-score in [1] came to 0.582; in assay [2], 1.1; in [3] it was 0.425; in assay [4], 0.714; in [5], 0.351; in assay [6], 0.182. Also, the composite z-score in the assay with Lefty1 is -0.599; in assay [8], 0.762; in assay [10] it was 0.601; in assay [15], 0.483; in assay [16] it was -0.0471; with Torsin-1A (Homo sapiens) [17] it was 0.81. Further, the composite z-score with Torsin-1A (Homo sapiens) [18] was 0.139; in assay [19] it was -0.655. The z-score in assay [7] was 1.17; in assay [9], 0.09 (inactive); in [11], -5.06 (inactive); in [12], -0.307 (inactive); in assay [13] it was -0.0017 (inactive); in [14] it was -0.964 (inactive).
For `COCCOC(=O)N1C(=O)[C@@]2(c3cc(C#CCC(C(=O)OC)C(=O)OC)ccc31)[C@H](C(N)=O)[C@H]1C(=O)O[C@H](c3ccccc3)[C@H](c3ccccc3)N1[C@@H]2c1ccc(OCCO)cc1`, the composite z-score amounted to 1.37 in [1]; 1.22 in assay [2]; 0.985 in [3]; 0.923 in assay [4]; 1.25 in assay [5]; 1.1 in [6]. Further, the composite z-score with Lefty1 worked out at 0.596; in [8], 0.762; in assay [10], 0.787; in assay [15], 0.528; in assay [16] it was 0.105; in the assay with Torsin-1A (Homo sapiens) [17], 0.704. For the same molecule, the composite z-score is 0.643 with Torsin-1A (Homo sapiens) [18] and 1.07 in [19]. Besides, the z-score is -1.07 in [7]; -0.409 (inactive) in assay [9]; -2.89 (inactive) in [11]; -0.224 (inactive) in assay [12]; 0.478 (inactive) in assay [13]; -0.372 (inactive) in assay [14].
Consider `COCCCNC(=O)[C@@H]1c2ccccc2C(=O)N(Cc2cc(C(F)(F)F)cc(C(F)(F)F)c2)[C@H]1c1ccc(CO)cc1`, for which the composite z-score in assay [1] was 0.358; in assay [2] it was 0.6; in assay [3], 0.358; in assay [4], -0.788; in [5] it was 0.144; in assay [6], 0.188. Further, the composite z-score was 0.174 in the assay on Lefty1; -0.672 in assay [8]; 0.128 in assay [10]; -0.587 in assay [15]; 0.502 in [16]; 0.47 with Torsin-1A (Homo sapiens) [17]. Besides, the composite z-score in the assay with Torsin-1A (Homo sapiens) [18] stood at 0.7; in assay [19], 0.395. Besides, the z-score in assay [7] was 0.983; in assay [9] it was 0.0036 (inactive); in assay [11] it was -0.334 (inactive); in assay [12], 0.608 (inactive); in assay [13], 0.288 (inactive); in assay [14], -0.613 (inactive).
With `C=CCC(OC(C)=O)[C@@H]1[C@@H](N(Cc2cc3ccccc3o2)C(=O)Cc2ccc(OC)cc2)c2cc(OCCCO)ccc2N1C(=O)Cc1ccc2ccccc2c1` (stereo not given in full), the composite z-score in [1] is 0.305; in assay [2], -0.866; in assay [3], 0.102; in assay [4], 0.136; in assay [5] it was 0.279; in [6] it was -0.662. Besides, the composite z-score was -0.173 with Lefty1; 0.116 in assay [8]; -0.211 in assay [10]; 0.0489 in assay [15]; -0.155 in [16]; -0.773 with Torsin-1A (Homo sapiens) [17]. For the same molecule, the composite z-score with Torsin-1A (Homo sapiens) [18] was -1.01; in assay [19] it was -0.155. Besides, the z-score is 0.432 in [7]; -0.1 (inactive) in [9]; -0.392 (inactive) in assay [11]; 0.334 (inactive) in assay [12]; 1.25 (inactive) in assay [13]; 0.775 (inactive) in assay [14].
On to `CCCCC(=C=CC[C@@H](O)c1ccc(OCCO)cc1)C[C@@H](O)c1ccccn1`, for which the composite z-score in assay [1] is -0.0662; in [2], 0.731; in assay [3] it was 0.178; in [4] it was 0.141; in assay [5] it was 1.22; in assay [6], 0.611. In addition, the composite z-score is 1.47 in the assay with Lefty1; -0.146 in assay [8]; 0.158 in [10]; -0.0544 in [15]; 0.0569 in [16]; 0.634 in the assay with Torsin-1A (Homo sapiens) [17]. In addition, the composite z-score with Torsin-1A (Homo sapiens) [18] is 0.51; in assay [19], 1.48. The z-score in [7] was 0.176; in assay [9], -1.12 (inactive); in assay [11] it was -1.31 (inactive); in assay [12] it was 0.412 (inactive); in assay [13], 14.6 (active); in assay [14], -0.0387 (inactive).

Source of the values: PubChem BioAssay.
